{"source": "PubChem BioAssay"}
{"molecular_target": "Neurogenic locus notch homolog protein 3 (Homo sapiens) (UniProt Q9UM47)", "sequence (Q9UM47 whole entry, looked up)": "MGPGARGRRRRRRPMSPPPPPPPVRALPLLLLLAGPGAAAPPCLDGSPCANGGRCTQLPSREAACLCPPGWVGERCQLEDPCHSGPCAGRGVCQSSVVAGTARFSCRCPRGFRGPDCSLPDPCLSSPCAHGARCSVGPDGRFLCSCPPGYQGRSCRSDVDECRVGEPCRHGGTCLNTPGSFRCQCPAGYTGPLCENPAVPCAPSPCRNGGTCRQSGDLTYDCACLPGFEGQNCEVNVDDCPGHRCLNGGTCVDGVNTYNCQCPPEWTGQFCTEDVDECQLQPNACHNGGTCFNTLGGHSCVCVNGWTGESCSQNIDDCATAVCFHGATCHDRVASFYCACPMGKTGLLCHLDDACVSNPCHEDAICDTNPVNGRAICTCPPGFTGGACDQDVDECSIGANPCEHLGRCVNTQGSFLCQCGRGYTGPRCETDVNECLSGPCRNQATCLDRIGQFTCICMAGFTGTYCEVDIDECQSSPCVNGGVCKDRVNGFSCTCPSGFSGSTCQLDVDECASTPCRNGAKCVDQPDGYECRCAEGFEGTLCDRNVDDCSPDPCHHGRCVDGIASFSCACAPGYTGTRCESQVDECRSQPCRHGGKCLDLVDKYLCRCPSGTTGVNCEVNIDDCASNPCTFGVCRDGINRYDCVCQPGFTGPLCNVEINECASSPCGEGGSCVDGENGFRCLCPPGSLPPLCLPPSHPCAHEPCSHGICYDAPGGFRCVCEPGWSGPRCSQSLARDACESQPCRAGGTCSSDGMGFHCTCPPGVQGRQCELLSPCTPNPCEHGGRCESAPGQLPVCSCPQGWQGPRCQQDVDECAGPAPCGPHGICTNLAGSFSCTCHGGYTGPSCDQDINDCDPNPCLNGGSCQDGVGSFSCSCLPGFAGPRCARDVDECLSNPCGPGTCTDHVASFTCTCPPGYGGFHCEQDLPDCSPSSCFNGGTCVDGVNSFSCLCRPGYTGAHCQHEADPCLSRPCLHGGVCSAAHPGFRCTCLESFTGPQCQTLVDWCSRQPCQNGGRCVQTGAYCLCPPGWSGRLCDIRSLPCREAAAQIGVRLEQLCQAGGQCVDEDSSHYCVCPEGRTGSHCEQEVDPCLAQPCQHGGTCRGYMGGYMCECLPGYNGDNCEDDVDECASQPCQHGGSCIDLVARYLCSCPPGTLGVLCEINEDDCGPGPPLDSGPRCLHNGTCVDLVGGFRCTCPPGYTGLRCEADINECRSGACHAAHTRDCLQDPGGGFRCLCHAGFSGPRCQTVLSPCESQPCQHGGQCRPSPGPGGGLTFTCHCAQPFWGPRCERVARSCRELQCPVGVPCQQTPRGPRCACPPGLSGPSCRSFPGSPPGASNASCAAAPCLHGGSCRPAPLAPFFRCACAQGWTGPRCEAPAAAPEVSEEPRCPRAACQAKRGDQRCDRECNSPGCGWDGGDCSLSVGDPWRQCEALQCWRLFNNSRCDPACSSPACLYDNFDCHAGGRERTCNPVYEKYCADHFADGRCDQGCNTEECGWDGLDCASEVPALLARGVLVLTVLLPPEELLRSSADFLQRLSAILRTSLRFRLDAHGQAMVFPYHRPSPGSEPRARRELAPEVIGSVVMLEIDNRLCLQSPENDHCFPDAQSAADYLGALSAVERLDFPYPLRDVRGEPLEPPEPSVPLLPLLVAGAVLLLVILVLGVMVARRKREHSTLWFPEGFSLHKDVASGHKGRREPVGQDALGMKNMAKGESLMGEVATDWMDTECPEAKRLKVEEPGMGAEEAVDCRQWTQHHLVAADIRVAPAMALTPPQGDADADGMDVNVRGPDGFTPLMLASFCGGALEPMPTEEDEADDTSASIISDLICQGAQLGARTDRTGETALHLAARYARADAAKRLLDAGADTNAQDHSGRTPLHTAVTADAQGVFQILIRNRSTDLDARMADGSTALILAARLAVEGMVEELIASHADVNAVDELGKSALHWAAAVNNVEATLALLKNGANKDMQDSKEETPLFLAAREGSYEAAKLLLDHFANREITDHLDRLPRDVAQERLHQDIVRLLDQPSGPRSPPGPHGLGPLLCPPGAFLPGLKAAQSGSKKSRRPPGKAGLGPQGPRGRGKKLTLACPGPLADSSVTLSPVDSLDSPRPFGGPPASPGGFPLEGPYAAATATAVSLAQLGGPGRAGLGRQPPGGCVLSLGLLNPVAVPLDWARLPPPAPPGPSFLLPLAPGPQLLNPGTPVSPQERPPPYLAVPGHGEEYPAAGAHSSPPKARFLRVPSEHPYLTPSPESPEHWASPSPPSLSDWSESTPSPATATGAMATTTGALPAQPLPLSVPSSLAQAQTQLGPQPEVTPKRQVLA", "test": "NOTCH3 binders on small-molecule microarray, primary screen, biochemical, 635/667 nm fluorescence (AID 1096)", "settings": "NOTCH3 binding, 635 nm fluorescence, higher = more signal"}
{"smiles": "O=C(NCCN1CCOCC1)[C@@H]1c2ccccc2C(=O)N(Cc2cc(C(F)(F)F)cc(C(F)(F)F)c2)[C@H]1c1ccc(CO)cc1", "composite z-score": -0.578}
{"smiles": "C=C(CCCC)/C(=C/C[C@H](OC(C)=O)c1ccccc1OCCO)c1cnc2ccccc2c1", "composite z-score": 1.1}
{"smiles": "COC(=O)[C@@]1(Cc2ccc(OC)cc2)[C@H]2c3cc(C(=O)N4CCCC4)n(CCc4ccc(O)c(O)c4)c3C[C@H]2CN1C(=O)c1ccccc1", "composite z-score": -0.122}
{"smiles": "Cc1ccc(S[C@]2(C(=O)NCC(C)C)CC(=O)N(Cc3cc(C(F)(F)F)cc(C(F)(F)F)c3)[C@@H]2c2ccc(CO)cc2)cc1", "composite z-score": -0.643}
{"smiles": "O=C(NC1CC1)[C@@H]1c2ccccc2C(=O)N(C2Cc3ccccc3C2)[C@H]1c1ccc(CO)cc1", "composite z-score": 0.722}
{"smiles": "O=C1OCCC=C[C@H]2OC34C=CCN(CCN5CCOCC5)C(=O)[C@H]3N(CCCCCO)C(=O)[C@@H]4C12", "note": "(stereo partly specified)", "composite z-score": 0.193}
{"test_system": "not listed separately", "test": "small-molecule microarray binders of probe aEGFR, primary screen, biochemical, biotinylated probe, 635/667 nm fluorescence (AID 1097);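 further: probe is a biotinylated anti-EGFR antibody binding compounds printed on slides; score combines fluorescence near 667 nm and signal to noise of each spot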", "settings": "higher = more signal"}
{"smiles": "COc1ccc(NC(=O)O[C@H]2[C@H](OC(=O)c3cc4ccccc4[nH]3)[C@@H](OC(=O)c3cc4ccccc4[nH]3)[C@@H](OC)O[C@@H]2CO)cc1", "composite z-score": -0.0409}
{"smiles": "C=C(CCCC)C(=O)CC[C@H](OC(=O)c1cccnc1)c1ccc(OCCO)cc1", "composite z-score": 0.0089}
{"smiles": "C=CCN1C(=O)[C@]2(Cc3ccccc3)N=C(c3ccc(OCCCO)cc3)O[C@@H]2c2ccccc21", "composite z-score": 0.133}
{"smiles": "CC(=O)NCCCC[C@@H]1NC(=O)[C@H]2C[C@@H](C(=O)NCCCCCNC(=O)CS)[C@@H](c3ccc(O)cc3)N2C1=O", "composite z-score": -0.171}
{"smiles": "C=CCC(OC(C)=O)[C@@H]1[C@@H](N(Cc2cc3ccccc3o2)C(=O)Cc2ccc(OC)cc2)c2cc(OCCCO)ccc2N1C(=O)c1ccc2ccccc2c1", "note": "(stereo partly specified)", "composite z-score": -0.201}
{"smiles": "CC(c1ccccc1)C(O)C1C=CC2C(=O)N(c3ccccc3)C(=O)C2N1Nc1ccccc1", "note": "(stereo unspecified)", "composite z-score": 0.0038}
{"smiles": "COc1ccc([C@H]2C[C@H]3C(Br)=C[C@@]2(CO)C(=O)[C@]32CO2)cc1", "composite z-score": -0.0799}
{"smiles": "COCCOC(=O)N1C(=O)[C@@]2(c3cc(C#CCCO)ccc31)[C@H](c1ccc(OCCO)cc1)N1[C@H](c3ccccc3)[C@H](c3ccccc3)OC(=O)[C@H]1[C@@H]2C(N)=O", "composite z-score": -0.0436}
{"smiles": "CCCCN1CC=CC23O[C@@H]4/C=C\\CCCOC(=O)C4[C@H]2C(=O)N(CCCCCO)[C@@H]3C1=O", "note": "(stereo partly specified)", "composite z-score": -0.324}
{"smiles": "NCCCCCCNC(=O)[C@H]1C[C@H]2C(=O)N[C@@H](Cc3ccccc3)C(=O)N2[C@H]1c1cccc(OCCO)c1", "composite z-score": 0.0562}
{"smiles": "COc1ccc([Si](C)(C)[C@@H]2[C@@H](CCn3cc(CCO)nn3)O[C@]3(C(=O)N(Cc4cccc(N5C(=O)c6cccc7cccc5c67)c4)c4ccccc43)[C@H]2C)cc1", "composite z-score": -0.125}
{"smiles": "CC(=O)Nc1cc(Br)ccc1C(=O)NCc1ccccc1", "composite z-score": -0.111}
{"smiles": "CCCCCN1CC=CC23O[C@@H]4C=CCOC(=O)[C@@H]4[C@H]2C(=O)N(C(C)CO)[C@@H]3C1=O", "note": "(stereo partly specified)", "composite z-score": -0.296}
{"smiles": "CCOC(=O)C1=C[C@@H](C(C)C)N(S(=O)(=O)c2ccc(C)cc2)[C@H]1c1ccccc1F", "composite z-score": 0.0353}
{"smiles": "CS(=O)(=O)CCOC(=O)C1=CC(CCCO)=CC(C2CC2)N(Cc2cc3c(cc2Br)OCO3)C=C1C(=O)OCCS(C)(=O)=O", "note": "(stereo unspecified)", "composite z-score": 0.0423}
{"smiles": "Cc1c(NC(=O)/C(C#N)=C/c2cccc([N+](=O)[O-])c2)c(=O)n(-c2ccccc2)n1C", "composite z-score": 0.006}
{"smiles": "C=CCN1Cc2ccccc2[C@@H]2OC(c3ccc(OCCCO)cc3)=N[C@]2(CCS(=O)(=O)c2ccccc2)C1=O", "composite z-score": -0.0261}
{"smiles": "C=CCNC(=O)[C@@H]1[C@H]2C(=O)O[C@H](c3ccccc3)[C@H](c3ccccc3)N2[C@H](c2ccc(OCCO)cc2)[C@@]12C(=O)N(C(=O)OCCOC)c1ccc(C#CCC(C(=O)OC)C(=O)OC)cc12", "composite z-score": 0.23}
{"smiles": "CN1C(=O)C2C=CC(C(O)C=Cc3ccc([N+](=O)[O-])cc3)N(Nc3ccccc3)C2C1=O", "note": "(stereo unspecified)", "composite z-score": -0.0372}
{"smiles": "COCCOC(=O)N1C(=O)[C@@]2(c3cc(C#CC4=CCCCC4)ccc31)[C@H](c1ccc(OCCO)cc1)N1[C@H](c3ccccc3)[C@H](c3ccccc3)OC(=O)[C@H]1[C@@H]2C(=O)N1CCc2cc(OC)c(OC)cc2C1", "composite z-score": 0.119}
{"smiles": "CC(C)CN1C(=O)[C@@]2(c3ccc([N+](=O)[O-])cc3)CC(=O)N(C3CCCCC3)[C@@H]2c2ccc(CO)cc21", "composite z-score": -0.261}
{"smiles": "C#CCN1[C@H](/C=C/C2CC2)[C@H](Cc2ccccc2)OC(=O)[C@@H]1Cc1ccccc1", "composite z-score": -0.118}
{"smiles": "COc1ccccc1CN1C(=O)c2ccccc2[C@@]2(Cc3ccccc3N(CCCN(C)C)C2=O)[C@@H]1c1ccc(CO)cc1", "composite z-score": -0.0612}
{"smiles": "COC(=O)[C@@]1(CCC(=O)OC(C)(C)C)N=C(c2ccc(OCCCO)cc2)O[C@H]1c1ccccc1", "composite z-score": -0.125}
{"smiles": "O=C(O)[C@@]1(CCS(=O)(=O)c2ccccc2)N=C(c2ccc(OCCCO)cc2)O[C@H]1c1ccccc1", "composite z-score": -0.144}
{"smiles": "C=CCN(Cc1ccccc1)C(=O)C(c1cccs1)N(C(=O)/C=C\\C(=O)O)c1ccc(CCOCCO)cc1", "note": "(stereo unspecified)", "composite z-score": -0.32}
{"smiles": "CC(C)NC(=O)[C@@H]1c2ccccc2C(=O)N(C(C)C)[C@H]1c1ccc(CO)cc1", "composite z-score": -0.44}
{"smiles": "C=CCC(OC(C)=O)[C@@H]1[C@@H](N(Cc2ccc(-c3cccc(C(F)(F)F)c3)o2)C(=O)c2cccc3ccccc23)c2cc(OCCCO)ccc2N1C(=O)Cc1ccc2ccccc2c1", "note": "(stereo partly specified)", "composite z-score": -0.146}
{"smiles": "COc1ccc([Si](C)(C)[C@@H]2[C@@H](CCn3cc([C@H](O)c4ccccc4)nn3)O[C@]3(C(=O)N(Cc4cccc(N5CCC5=O)c4)c4ccccc43)[C@H]2C)cc1", "composite z-score": -0.0267}
{"smiles": "O=C(NCCN1CCOCC1)[C@@H]1c2ccccc2C(=O)N(Cc2cc(C(F)(F)F)cc(C(F)(F)F)c2)[C@H]1c1ccc(CO)cc1", "composite z-score": -0.0744}
{"smiles": "C=C(CCCC)/C(=C/C[C@H](OC(C)=O)c1ccccc1OCCO)c1cnc2ccccc2c1", "composite z-score": -0.142}
{"smiles": "COC(=O)[C@@]1(Cc2ccc(OC)cc2)[C@H]2c3cc(C(=O)N4CCCC4)n(CCc4ccc(O)c(O)c4)c3C[C@H]2CN1C(=O)c1ccccc1", "composite z-score": 0.212}
{"smiles": "Cc1ccc(S[C@]2(C(=O)NCC(C)C)CC(=O)N(Cc3cc(C(F)(F)F)cc(C(F)(F)F)c3)[C@@H]2c2ccc(CO)cc2)cc1", "composite z-score": -0.073}
{"smiles": "O=C(NC1CC1)[C@@H]1c2ccccc2C(=O)N(C2Cc3ccccc3C2)[C@H]1c1ccc(CO)cc1", "composite z-score": -0.16}
{"smiles": "O=C1OCCC=C[C@H]2OC34C=CCN(CCN5CCOCC5)C(=O)[C@H]3N(CCCCCO)C(=O)[C@@H]4C12", "note": "(stereo partly specified)", "composite z-score": -0.158}
